Assay outcomes deposited in PubChem by National Center for Advancing Translational Sciences (NCATS).
TRHR agonist: agonists of human TRH receptor | 360,000 compounds, 0.18% hits | TRHR cells, calcium flux fluo-8, FDSS agonist mode | activation, % at 2 µM
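TRHR-expressing cells, plated overnight in medium with 10% serum, were loaded with fluo-8 calcium dye at room temperature. After a 10 s baseline, library compound was pin-added and calcium release was recorded kinetically (ex 480/em 530) as agonist response.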
TRHR PAM: TRH receptor (human) allosteric enhancement | enhancement, % at 2 µM | P34981 | TRHR cells, fluo-8 calcium fluorescence, EC20 TRH enhancement | 360,000 compounds, 0.66% hits; in the data active = enhancement above about 30%
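TRHR-expressing cells loaded with fluo-8 calcium dye were read kinetically (ex 480/em 530) during compound addition, then stimulated with an EC20 of TRH (10 nM final). Enhancement of the Gq-mediated intracellular calcium response was scored.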
D1 ag: human D1 receptor agonism. 360,000 compounds, 1% hits. P21728. HEK293 T-REx D1 cells, calcium flux, agonist mode. activation, % at 2 µM. AID 504660
Target sequence (P21728 whole entry, looked up): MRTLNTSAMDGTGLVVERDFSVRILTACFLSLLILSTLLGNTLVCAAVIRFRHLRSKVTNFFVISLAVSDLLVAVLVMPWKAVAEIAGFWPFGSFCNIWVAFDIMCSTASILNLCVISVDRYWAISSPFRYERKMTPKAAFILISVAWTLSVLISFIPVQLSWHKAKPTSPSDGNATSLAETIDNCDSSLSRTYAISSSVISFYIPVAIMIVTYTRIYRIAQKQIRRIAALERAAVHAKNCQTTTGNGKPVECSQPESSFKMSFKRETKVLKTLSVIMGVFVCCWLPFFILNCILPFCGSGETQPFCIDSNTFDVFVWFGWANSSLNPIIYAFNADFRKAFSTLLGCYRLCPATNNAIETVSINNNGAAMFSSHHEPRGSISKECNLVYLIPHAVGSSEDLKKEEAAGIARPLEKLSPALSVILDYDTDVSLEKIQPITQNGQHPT
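Agonism was scored from calcium flux recorded over 180 s (1 read/s) after pintool compound addition, following a 10-cycle baseline. Cells were inducible force-coupled HEK293 TREx D1, plated overnight at 30 C and loaded with no-wash calcium dye.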
D1 antagonist: antagonists of human D1 dopamine receptor | P21728 | activity change, negative = inhibition, % at 10 µM | 360,000 compounds, 3.2% hits | HEK293 TREx D1 cells, calcium flux, dopamine EC80; stronger effect = lower value; in the data active = activity change below about -30%
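Tetracycline-induced HEK293 T-REx cells with force-coupled D1 receptor were loaded with a no-wash calcium dye. Compound was added after a 10 s baseline and read kinetically for 180 s; EC80 dopamine was then added and calcium flux followed another 180 s.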
D1 potentiator: enhances dopamine response at the human D1 receptor | P21728 | AID 504651 | 360,000 compounds, 0.036% hits | potentiation, % at 10 µM | HEK293 TREx D1 cells, calcium flux, dopamine EC20 potentiation; in the data active = potentiation above about 30%
Large screens that a line does not name were inactive. In the library only some 4.6% were active in any assay of this set; here they are far more common. Cut-off read from the data, not from the text of the source, unless noted: active = activation above about 30%; inactive = the rest.

CC(C)Cc1nnc(NC(=O)Cc2ccc([N+](=O)[O-])cc2)s1	D1 ag 31
Cc1cccc(OCCSc2nnc(-c3cccs3)o2)c1	D1 ag 44
CCN1CCCC1CNC(=O)c1cn(C)c2ccc(S(=O)(=O)N3CCCCCC3)cc2c1=O (stereo unspecified)	none
CCC(Sc1nc2cc(OC)c(OC)cc2c(=O)n1CCc1ccc(Cl)cc1)C(=O)NCCOC (stereo unspecified)	none
CC(C)CCOC(=O)C1C(c2ccccc2)C(C(=O)O)C1c1ccccc1 (stereo unspecified)	none
Clc1cccc(-n2ncc3c(NCCCn4ccnc4)ncnc32)c1	D1 antagonist -40
Cc1[nH]c2ccccc2c1C(=O)CN1C(=O)NC(C)(c2ccc(Cl)cc2Cl)C1=O (stereo unspecified)	D1 ag 37.0
Cc1ccc(CNC(=O)C2CCN(S(=O)(=O)c3c(C)noc3/C=C/c3ccccc3F)CC2)o1	none
CCOC(=O)N1CCN(c2nnnn2-c2ccccc2)CC1	none
CCN(CC)S(=O)(=O)c1cc(NC(=O)CN2C(=O)NC(C)(c3ccccc3)C2=O)ccc1C (stereo unspecified)	none
COc1cccc2c1cc1c(=O)n(CC(=O)NCc3ccco3)nc(C)n12	none
Cc1nn(CC(=O)NCCc2ccc(Cl)cc2Cl)c(C)c1[N+](=O)[O-]	D1 ag 34
COC(=O)c1ccc(OCCOc2ccccc2)cc1	none
Cc1cccc(C)c1NC(=O)CSc1nnc(C2CCCCC2)o1	none
Cc1ccc(Cn2c(SCc3ccc(C(=O)NCCc4ccccc4)cc3)nc3ccncc32)cc1	none
COc1ccc(-n2nnc3c(SCC(=O)OCc4ccccc4)ncnc32)cc1	TRHR PAM 30.8
COc1ccc2nc(-c3ccccc3)nc(SCC(=O)NCC3CCCO3)c2c1 (stereo unspecified)	none
COc1ccc(OC)c(NC(=O)NNC(=O)c2cc3occc3[nH]2)c1	none
CSc1ccccc1OCc1cc(C(=O)NCc2cccc(C)n2)no1	none
NC(=S)Nc1ccc(Oc2ccc(NC(N)=S)cc2)cc1	D1 antagonist -30.3
Cc1cccnc1N(C(=O)Nc1cccc(Cl)c1)C1=NCC(C)(C)S1	D1 antagonist -31
O=c1c2ccccc2[nH]c(=S)n1CCCN1CCN(c2ccccc2)CC1	D1 antagonist -58
CC(=O)OCCn1c2nc(=O)[nH]c(=O)c-2nc2cc(C)c(C)cc21	TRHR agonist 161, TRHR PAM 124, D1 ag 482
Cc1cccc(C)c1NC(=O)CN(C)S(=O)(=O)c1ccc2c(c1)n(C)c(=O)c(=O)n2C	none
COc1ccccc1NC(=O)COc1ccc(C(=O)NCc2ccccc2)cc1OC	none
Cc1cc(C)nc(NS(=O)(=O)c2ccc(NC(=O)COc3ccc(Cl)cc3C)cc2)n1	D1 antagonist -49
O=C1CC(C(=O)Nc2cccc3ccccc23)C2(CCCC2)O1 (stereo unspecified)	D1 ag 34
CNc1nc(-c2ccc(S(=O)(=O)N3CCCCC3)cc2)cs1	D1 antagonist -33
Fc1ccc(-c2n[nH]c(=S)n2Cc2ccccc2)cc1	none
COc1ccccc1OCCCCNCCO	none
CC1CC(C)CN(CCOCCSc2ccccc2)C1 (stereo unspecified)	D1 antagonist -38.5
Cc1nc(-c2cc(C#N)c(Sc3cccc(C(F)(F)F)c3)nc2C)cs1	D1 ag 30, D1 antagonist -55
COc1ccc(S(=O)Cc2ccc(C(=O)NC3CC3)o2)cc1 (stereo unspecified)	none
O=C(NCC1(N2CCCCC2)CCCCC1)c1cccc(S(=O)(=O)Nc2ccc(F)cc2)c1	D1 antagonist -38
CCSc1nnc2ccc(-c3ccc(C)cc3)nn12	D1 ag 59
CN(C)c1ccc(-c2nc3ccccc3n2C)cc1	none
COC(=O)/C(=N\Nc1ccc(Cl)cc1)Sc1nnc(-c2ccc(OC)cc2)n1C	none
CC(C)N(Cc1ccccc1)C(=O)c1ccc2c(c1)OCO2	none
COc1ccc(CN(C)CC(=O)NC(=O)NCc2ccccc2)c(OC)c1	D1 antagonist -55
CCS(=O)(=O)CCn1c([N+](=O)[O-])cnc1C	TRHR PAM 37
CCOC(=O)Cn1c(=N)n(CCOc2cccc(C)c2)c2ccccc21	none
Cc1ccc(OCCCCNC2CCCC(C)C2C)c(C)c1 (stereo unspecified)	D1 ag 42
O=C(Nc1sc2c(c1C(=O)NCC1CCCO1)CCCC2)c1cc(=O)c2ccccc2o1 (stereo unspecified)	none
Cc1ccc(S(=O)(=O)c2c(Nc3ccc(C)c(C)c3)sc(C(=O)c3ccc4c(c3)OCO4)c2N)cc1	D1 ag 68
COc1ccc(OC)c(CNC(=O)C2CCCN(S(=O)(=O)N3CC(C)CC(C)C3)C2)c1 (stereo unspecified)	none
Clc1ccc(OCCOCCNCc2ccccc2)cc1Cl	D1 ag 47
COc1cc(-c2cc(-c3ccc(F)cc3)nc(N)c2C#N)ccc1O	D1 antagonist -44
O=C(NC1CCN(Cc2ccccc2)CC1)c1cc(S(=O)(=O)Nc2ccc(F)cc2)ccc1Cl	none
CNC(=O)CC1C(=O)N(c2ccc(F)cc2)C(=S)N1NC(=O)c1ccc(Cl)cc1 (stereo unspecified)	none
CC1CC(C)(C)Nc2ccc(N=O)cc21 (stereo unspecified)	D1 antagonist -45.4
Cc1cc(C)nc(SCC(=O)c2ccc(O)cc2O)n1	D1 antagonist -43
COC(=O)c1nc2nc(-c3cccs3)cc(C(F)(F)F)n2n1	none
CCOc1ccc(C(=O)Nc2c(C(=O)c3ccccc3)oc3ccccc23)cc1	TRHR agonist 32, D1 ag 143
CCCCn1c(=O)[nH]c(=O)c2c1nc(-c1cccc(OC)c1)n2C	none
COC(=O)COc1c(Cl)cc(C(c2c(C)[nH][nH]c2=O)c2c(C)[nH][nH]c2=O)cc1OC	none
Cc1cc(C)cc(C(=O)NC(=S)Nc2ccc(-c3cc4ccccc4oc3=O)cc2)c1	D1 antagonist -57
COc1cc(OC)c(NC(=O)c2ccccc2F)cc1Cl	none
CC(C)c1ccccc1NC(=O)COC(=O)COc1ccccc1[N+](=O)[O-]	none
CCC1(c2ccc(Cl)cc2)NC(=O)N(Cc2ccc(C(=O)OC)cc2)C1=O (stereo unspecified)	D1 antagonist -31
CCOC(=O)c1ccccc1NC(=O)COC(=O)CC(C)(C)CC1=NS(=O)(=O)c2ccccc2N1	D1 antagonist -37
NS(=O)(=O)c1cccc(NC(=O)c2cc(=O)c3ccccc3o2)c1	none
O=C(Nc1cccc(Cl)c1Cl)c1snnc1-c1ccccc1	none
